In PubChem BioAssay AID1159580 (chemical genetic matrix, 2015):
The campaign covered roughly 5,500 compounds. About 2,000 (36%) were called active. Inconclusive results (about 18%) are left out. No stated cut-off is given here; in the data, active means normalized growth mostly below about 0.91 (no sharp cut-off); inconclusive means no clear call, values can overlap the other calls; inactive means mostly above about 0.92. The list shows a part of the results.

Assay: chemical genetic growth profiling, strain panel (AID 1159580);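 further: tested at 20 µM; growth read once vehicle control cultures reached saturation at 30 °C; 1 = growth at the plate median or of vehicle wells; lower values mean less growth of the strain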
Settings: S. cerevisiae deletion strains, growth OD

Measured: normalized growth

O=S(=O)(c1cccc2c(Cl)cccc12)N1CCCNCC1
inactive: locus YAL040C, strain CLN3, active compounds read low 0.99 | locus YDR363W, strain ESC2, active compounds read low 1 | locus YER002W, strain NOP16, active compounds read low 0.988 | locus YGR078C, strain PAC10, active compounds read low 0.986 | locus YMR263W, strain SAP30, active compounds read low 1 | locus YNL128W, strain TEP1, active compounds read low 1.01 | locus YNL175C, strain NOP13, active compounds read low 1.03 | locus YNL197C, strain WHI3, active compounds read low 1.03 | locus YNL224C, strain SQS1, active compounds read low 1.01 | locus YOR083W, strain WHI5 (second series), active compounds read low 1.02 | locus YPL241C, strain CIN2, active compounds read low 1
